# From paper PMC4336329 (PLoS ONE, 2015)
# Among all 310,000 compounds or so, about 14,000 (4.5%) showed an effect of 50% or more. The effect is printed as a negative number. The sample as a whole holds a higher share of strong results than the screen did.
# Target: human ether-à-go-go-related gene (hERG) potassium channel (human, UniProt Q12809)
# Assay: primary screen, population patch clamp on CHO cells stably expressing hERG; higher = less effect of the substance
# 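Further: peak tail current of the secondary pulse compared with the same well before compound.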
# human ether-à-go-go-related gene (hERG) potassium channel, sequence (Q12809 whole entry, looked up): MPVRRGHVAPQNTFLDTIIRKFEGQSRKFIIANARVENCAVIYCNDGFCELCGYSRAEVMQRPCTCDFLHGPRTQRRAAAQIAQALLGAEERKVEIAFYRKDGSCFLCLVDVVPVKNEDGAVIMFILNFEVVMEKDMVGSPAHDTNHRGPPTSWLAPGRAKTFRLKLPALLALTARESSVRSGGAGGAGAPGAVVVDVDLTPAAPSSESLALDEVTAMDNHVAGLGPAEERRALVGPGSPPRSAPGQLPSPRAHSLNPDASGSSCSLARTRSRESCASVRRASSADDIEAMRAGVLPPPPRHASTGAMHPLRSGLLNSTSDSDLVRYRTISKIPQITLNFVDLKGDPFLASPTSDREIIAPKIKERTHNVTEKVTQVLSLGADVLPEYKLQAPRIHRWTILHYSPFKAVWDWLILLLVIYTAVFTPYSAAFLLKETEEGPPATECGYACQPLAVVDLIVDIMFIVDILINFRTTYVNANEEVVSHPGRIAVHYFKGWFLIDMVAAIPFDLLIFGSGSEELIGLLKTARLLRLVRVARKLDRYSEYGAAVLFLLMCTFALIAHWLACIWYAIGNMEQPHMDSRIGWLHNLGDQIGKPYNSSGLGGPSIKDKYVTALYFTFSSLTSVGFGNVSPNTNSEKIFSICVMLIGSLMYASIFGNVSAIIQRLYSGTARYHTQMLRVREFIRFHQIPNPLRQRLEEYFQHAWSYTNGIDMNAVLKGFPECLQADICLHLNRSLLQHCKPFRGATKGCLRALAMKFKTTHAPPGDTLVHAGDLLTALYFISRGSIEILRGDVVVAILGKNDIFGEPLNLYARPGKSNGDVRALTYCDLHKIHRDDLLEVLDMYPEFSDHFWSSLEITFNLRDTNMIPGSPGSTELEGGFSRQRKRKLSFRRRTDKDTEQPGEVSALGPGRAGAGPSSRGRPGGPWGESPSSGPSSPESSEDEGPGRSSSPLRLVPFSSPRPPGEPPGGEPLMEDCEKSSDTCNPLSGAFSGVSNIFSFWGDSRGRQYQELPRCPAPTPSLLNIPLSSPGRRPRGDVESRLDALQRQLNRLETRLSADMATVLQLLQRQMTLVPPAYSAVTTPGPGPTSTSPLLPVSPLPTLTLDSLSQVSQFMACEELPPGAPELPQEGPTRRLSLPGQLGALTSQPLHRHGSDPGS
row,Structure (SMILES),"hERG current change (%, negative = inhibition) at 10uM [%]"
1,COc1cccc(NC(=S)N(Cc2ccccn2)Cc2ccccc2Cl)c1,5.73
2,COc1ccc(/C=N\NC(=O)c2ccc(-c3ccccc3)cc2)cc1COC(C)=O,-0.748
3,OCCC1CN(Cc2nc(-c3ccc(F)cc3)cs2)CCN1CCc1ccccc1 (stereo not shown),-80.6
4,COc1ccc(N2CCN(S(=O)(=O)CCNC(=O)COc3ccccc3OC)CC2)cc1,-1.02
5,Cc1c(CN2CCc3c([nH]c4ccccc34)C2C2CCCCC2)cnn1C (stereo not shown),-38.7
6,COc1ccc(/C=C/C(=O)c2cccc(-n3cnnn3)c2)cc1O,13.5
7,CCN(CC)CC(=O)NN(Cc1ccccc1)c1ccccc1.O=C(O)C(=O)O,-73.6
8,CCCN(CC(=O)Nc1ccc(F)c(F)c1F)C(=O)c1cc([N+](=O)[O-])ccc1N1CCOCC1,-67.1
9,CCOC(=O)C1(CCc2ccccc2)CCN(C(=O)CCc2cnccn2)CC1,-66.5
10,O=C(CC1C(=O)NCCN1CC1CCCCC1)NCc1cc(F)ccc1F (stereo not shown),1.77
11,CC(C)C(=O)Nc1cccc(NC(=O)c2cccc([N+](=O)[O-])c2)c1,-30.9
12,c1ccc(Cc2nn3c(-c4ccncc4)nnc3s2)cc1,-38.6
13,FC(F)(F)c1cc(Oc2ccc(Cl)cc2)ncc1-c1nnc(-c2ccc(Cl)cc2)o1,5.81
14,O=C(NNC(=O)c1cc(Cl)ccc1O)c1ccc(NS(=O)(=O)c2cccs2)cc1,-20.7
15,Cc1nc(-c2ccc(F)cc2)c(CC(=O)Nc2cccc(S(=O)(=O)N3CCOCC3)c2)s1,-15.8
16,COc1cc2c(cc1NC(=O)c1cccc([N+](=O)[O-])c1)oc1ccccc12,1.9
17,COc1ccc(-c2[nH]ncc2CN2CCN(Cc3cccs3)CC2)cc1F,-31.2
18,C/C(=N\NC(=O)COc1ccccc1-c1ccccc1)c1ccccn1,-6.93
19,CS(=O)(=O)N(CC(=O)NCc1ccc2c(c1)OCO2)c1ccccc1,6.97
20,Cc1cc(C)c(NC(=O)CSc2nnc(-c3ccncc3)n2Cc2ccco2)c(C)c1,-31.6
21,COc1ccc(Cl)c(N2CCN(CCCNC(=O)Nc3ccc(C)cc3)CC2)c1,-72.4
22,COCCCNC(=O)CN1C(=O)/C(=C\c2ccc(C)cc2)Sc2ccccc21,-15.8

row,Structure (SMILES),"hERG current change (%, negative = inhibition) at 10uM [%]"
1,Cc1ccc(NC(=O)CN2CCC(C(=O)c3ccc4c(c3)OCCO4)CC2)cc1,-44.7
2,COc1ccc(Cl)cc1NC(=O)c1nnn(CC(=O)Nc2ccc(OC)c(OC)c2)c1N,15.1
3,Cn1c(=O)n(C)c2cc(NS(=O)(=O)c3ccccc3)ccc21,4.09
4,CCN(CC)C(=O)C1CCCN(C(=O)CCn2nnnc2CN2CCOCC2)C1 (stereo not shown),17.7
5,Cc1cc(-c2nn(-c3ccccc3F)cc2CNCCc2cnc[nH]2)c(C)s1,-53.6
6,C/C(=N\Nc1ccccc1)c1c(O)n(Cc2ccccc2)c(=O)[nH]c1=O,8.42
7,COCCCNC(=O)CCSc1ccc(Cl)cc1,-8.9
8,C[N+](C)(C)CCN1C(=O)CSC1=O.[I-],10.3
9,O=C(CN1C(=O)S/C(=C\c2ccc(O)c([N+](=O)[O-])c2)C1=O)Nc1ccc(N2CCOCC2)cc1,12.2
10,CC(C)=CCN1CCC(n2nccc2NC(=O)c2ccccc2Cl)CC1,-57.9
11,Cc1ccc(-n2nc(C(=O)NN)c(C)c(C#N)c2=O)cc1Cl,14.5
12,O=C(Cn1c(=O)c2cccn2c2cccnc21)N1CCN(c2ccc(Cl)cc2)CC1,-47
13,COc1ccccc1N(CC(=O)N1CCCC1)S(=O)(=O)c1ccc(C)cc1,5.18
14,CCCn1c(N)c(C(=O)CSc2nnnn2-c2ccc(O)cc2)c(=O)n(C)c1=O,5.2
15,CCOC(=O)c1cnc2ccc(C(=O)OC)cc2c1NCCN1CCOCC1,-30.2
16,O=c1cc(CO)oc(C(Nc2ccccn2)c2ccc(F)cc2)c1O (stereo not shown),9.87
17,C#Cc1ccc(CN2CCN(CCCc3ccccc3)C(CCO)C2)cc1 (stereo not shown),-69.8
18,COc1ccc(C(=O)C2CCCN(Cc3cnc(N4CCOCC4)s3)C2)c(OC)c1 (stereo not shown),-46.9
19,O=C(O)CCC(=O)N1CCc2cc(S(=O)(=O)NC3CCCc4ccccc43)ccc21 (stereo not shown),-5.02
20,COc1cccc(NC(=O)[C@H](Cc2ccccc2)NC(=O)[C@@H]2Cc3ccccc3CN2)c1,-2.99
21,CCOc1ccc2oc(C(=O)N3CCN(Cc4ccccc4)CC3)c(C)c2c1,-18.4
22,CC(C)c1nc(CNC(=O)C2CCC(=O)N(CCc3ccc(Cl)cc3)C2)no1 (stereo not shown),-27.6

row,Structure (SMILES),"hERG current change (%, negative = inhibition) at 10uM [%]"
1,CCOC(=O)C1CCN(C(=O)CNC(=O)c2nn(-c3ccc(OC)cc3)c(=O)c3ccccc23)CC1,-9.73
2,O=C(CN1CCCCCC1)Nc1ccc(S(=O)(=O)N2CCCCC2)cc1,-38.7
3,COc1cc(C(=O)OC(C)C(=O)NC(=O)NC2CCCCC2)ccc1OC(F)F (stereo not shown),-51.2
4,ClCc1nc2ccccc2n1Cc1ccccc1,10.6
5,CCCNC(=O)C1CCN(c2cc(-c3ccccc3)nc3ncnn23)CC1,-75.8
6,Br.CCS(=O)CCSC(=N)N (stereo not shown),19.2
7,CN(C)CCN(C(=O)c1cccc(N2C(=O)CCC2=O)c1)c1nc2ccc(Br)cc2s1.Cl,-48.7
8,Cn1cccc1/C=C1\SC(=S)N(NC(=O)c2ccccc2Cl)C1=O,1.91
9,CCOC(=O)C(=CNc1ccc2c(c1)nnn2-c1ccc(Cl)cc1)C(=O)OCC,-5.02
10,C/C(=N\NC(=O)CCCNc1cccc(C)c1)c1ccncc1,0.987
11,O=C(Nc1ccc(/C=C/c2nc3ccccc3o2)cc1)c1cccc(C(F)(F)F)c1,0.151
12,C=CCn1c(SCC(=O)Nc2cccc(S(=O)(=O)N(C)c3ccccc3)c2)nnc1C1CC1,-69.8
13,CC(C)N(C(=O)CN1CCN(C(=O)C2COc3ccccc3O2)CC1)C(C)C (stereo not shown),-0.817
14,COc1ccc(C2C(C(=O)N3CCC(C(N)=O)CC3)CC(=O)N2c2ccc(OC)cc2)cc1 (stereo not shown),-1.19
15,COc1cc(C)ccc1OCCOCCOc1ccc([N+](=O)[O-])cc1,-54.8
16,COc1ccc(Nc2cc(C)nc3nc(C)nn23)cc1Cl,-55.5
17,CC(=O)c1cccc(S(=O)(=O)NCC(c2ccco2)N2CCCCC2)c1 (stereo not shown),-24.1
18,Cc1ccc(N(CC(O)CN2CCOCC2)S(=O)(=O)c2ccc([N+](=O)[O-])cc2)cc1 (stereo not shown),-65.2
19,CC(C)c1ccc(NC(=S)NC2CCN(Cc3ccccc3)CC2)cc1,-17.4
20,Cc1cc(C)c2nc(C)cc(N/N=C/c3ccc(O)cc3)c2c1,-33.7
21,O=C(O)c1ccc(CS(=O)(=O)c2c(Cl)cccc2Cl)o1,19
22,Cc1ccc(Cn2c(CCC(=O)O)nc3ncccc3c2=O)cc1,13.4

row,Structure (SMILES),"hERG current change (%, negative = inhibition) at 10uM [%]"
1,c1ccc2sc(NC3=NCN(Cc4ccc5c(c4)OCO5)CN3)nc2c1,4.28
2,C=CCC1C=CCC(CC=C)N1C(=O)c1ccccc1[N+](=O)[O-] (stereo not shown),-3.17
3,C=CCn1c(COc2cccc3cccnc23)nnc1SCC(=O)O,12.7
4,CCc1ccccc1NC1=NCC(=O)N1Cc1ccccc1,4.53
5,Cc1ccc(NC(=O)CN(C)CC(=O)Nc2sc3c(c2C(N)=O)CCC3)cc1,-55.5
6,O=C(OCC(=O)N1CCN(c2ccccc2)CC1)c1ccccc1[N+](=O)[O-],-28.8
7,CSCC[C@H](NC(=O)[C@@H]1CSC2c3ccccc3C(=O)N21)C(=O)N1CCC[C@H]1CO (stereo partly shown),1.52
8,O=c1c(Cl)c(NCC2CCCO2)cnn1C12CC3CC(CC(C3)C1)C2 (stereo not shown),-29.3
9,O=C1[C@@H]2[C@H](C(=O)N1n1cnnc1)[C@H]1C=C[C@@H]2C1,11.5
10,Cc1ccc(CSc2nnc(C)c(=O)[nH]2)cc1,10.9
11,c1ccc(CC(Nc2ccccn2)c2ccccc2)cc1 (stereo not shown),-52.8
12,CCCCNC(=O)c1ccc(N2CCOCC2)c(NS(=O)(=O)c2ccc(OC)cc2)c1,-40.4
13,O=C(NNc1ncnc2c1cnn2-c1ccc(F)cc1)c1cccs1,6.55
14,COc1ccc(/C=C2/SC(=O)N(CCNC(=O)C3CCCN3C(=O)c3cccs3)C2=O)cc1 (stereo not shown),-22.8
15,Cc1cc(C)cc(NC(=S)NC2CC3CCC(C2)N3Cc2ccco2)c1 (stereo not shown),-71.5
16,COCc1cc(C)nc(SCC(=O)Nc2ccc3c(c2)OCCO3)c1C#N,13.4
17,Cc1ccc(-c2cc(-c3ccccc3)cc(-c3ccccc3)[n+]2-c2ccccc2)cc1.[O-][Cl+3]([O-])([O-])[O-],-82.1
18,COc1cc(S(=O)(=O)N2CCN(C)CC2)c(OC)cc1Cl,13.2
19,O=C(NC1C2CC3CC(C2)CC1C3)c1ccc2c(c1)OCO2 (stereo not shown),-5.92
